Data reported in the supplement of paper PMC10849652.
About 8,800 targets were measured; listed, in parts, are those with a hit and a random draw of the rest. About 0.5% of all pairs of compound and target were hits. A number with no mark means an inactive call.

Columns and labels:
Assay in all cases: log2 fold change, soluble protein after heating vs DMSO (PISA); higher = thermal stabilisation; K562 lysate, 10 uM; active = over 0.2 and 3.5 SD of the protein, either way, in both replicates (recomputed)
alvocidib = compound: CN1CC[C@H](c2c(O)cc(O)c3c(=O)cc(-c4ccccc4Cl)oc23)[C@H](O)C1 [alvocidib]
Procedure, shortened: (§1)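 Dounce homogenisation of K562 pellets in PBS pH 7.4 with 1 mM MgCl2 produced a crude extract, used at 1 mg/mL protein. Exposure to 10 μM compound lasted 30 min, and aliquots were then heated for 3 min across 48°C-58°C, pooled and brought to 0.5% NP-40 at 4°C. The supernatant after 21,000xg for 90 min was quantified by TMTpro 16plex LC-MS/MS with channel sums equalised. Duplicate values are given as log-two fold change in thermal stability relative to solvent controls.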

Tubastatin A = compound: CN1CCc2c(c3ccccc3n2Cc2ccc(C(=O)NO)cc2)C1 [Tubastatin A]
Procedure, shortened: as §1

[1] = compound: CNC(=O)C1=CC=CC=C1NC2=NC(=NC=C2Cl)NC3=C(C=C(C=C3)N4CCOCC4)OC
Procedure, shortened: as §1

defactinib = compound: CNC(=O)c1ccc(Nc2ncc(C(F)(F)F)c(NCc3nccnc3N(C)S(C)(=O)=O)n2)cc1 [defactinib]
Procedure, shortened: as §1

[2] = compound: CNc1nc(-c2ccc3c(N)n[nH]c3c2)cc(N2C[C@@H](C(=O)NC3CCCCC3)CC[C@H]2C)n1
Procedure, shortened: as §1

encorafenib = compound: COC(=O)N[C@@H](C)CNc1nccc(-c2cn(C(C)C)nc2-c2cc(Cl)cc(NS(C)(=O)=O)c2F)n1 [encorafenib]
Procedure, shortened: as §1

[3] = compound: COC(=O)[C@H](CCSC)NC(=O)C1=C(C=C(C=C1)NC[C@H](CS)N)C2=CC=CC=C2
Procedure, shortened: as §1

alisertib = compound: COc1cc(Nc2ncc3c(n2)-c2ccc(Cl)cc2C(c2c(F)cccc2OC)=NC3)ccc1C(=O)O [alisertib]
Procedure, shortened: as §1

[4] = compound: COc1cc2nc(-c3cc(F)ccc3O)nc(N[C@@H]3CNC[C@H]3C(C)(C)O)c2cc1OC
Procedure, shortened: as §1

gefitinib = compound: COc1cc2ncnc(Nc3ccc(F)c(Cl)c3)c2cc1OCCCN1CCOCC1 [gefitinib]
Procedure, shortened: as §1

lapatinib = compound: CS(=O)(=O)CCNCc1ccc(-c2ccc3ncnc(Nc4ccc(OCc5cccc(F)c5)c(Cl)c4)c3c2)o1 [lapatinib]
Procedure, shortened: as §1

pictilisib = compound: CS(=O)(=O)N1CCN(Cc2cc3nc(-c4cccc5[nH]ncc45)nc(N4CCOCC4)c3s2)CC1 [pictilisib]
Procedure, shortened: as §1

crizotinib = compound: C[C@@H](Oc1cc(-c2cnn(C3CCNCC3)c2)cnc1N)c1c(Cl)ccc(F)c1Cl [crizotinib]
Procedure, shortened: as §1

[5] = compound: C[C@H](C1=CC=C(C=C1)C(=O)NC2=C3C=CNC3=NC=C2)N
Procedure, shortened: as §1

duvelisib = compound: C[C@H](Nc1ncnc2nc[nH]c12)c1cc2cccc(Cl)c2c(=O)n1-c1ccccc1 [duvelisib]
Procedure, shortened: as §1

gandotinib = compound: Cc1cc(Nc2cc(CN3CCOCC3)c3nc(C)c(Cc4ccc(Cl)cc4F)n3n2)n[nH]1 [gandotinib]
Procedure, shortened: as §1

tozasertib = compound: Cc1cc(Nc2cc(N3CCN(C)CC3)nc(Sc3ccc(NC(=O)C4CC4)cc3)n2)n[nH]1 [tozasertib]
Procedure, shortened: as §1

doramapimod = compound: Cc1ccc(-n2nc(C(C)(C)C)cc2NC(=O)Nc2ccc(OCCN3CCOCC3)c3ccccc23)cc1 [doramapimod]
Procedure, shortened: as §1

bafetinib = compound: Cc1ccc(NC(=O)c2ccc(CN3CC[C@H](N(C)C)C3)c(C(F)(F)F)c2)cc1Nc1nccc(-c2cncnc2)n1 [bafetinib]
Procedure, shortened: as §1

[6] = compound: Cc1cccc(CC(=O)N2CCc3c2ccc(-c2cn(C)c4ncnc(N)c24)c3F)n1
Procedure, shortened: as §1

UniProt P35236, sequence (P35236 whole entry, looked up): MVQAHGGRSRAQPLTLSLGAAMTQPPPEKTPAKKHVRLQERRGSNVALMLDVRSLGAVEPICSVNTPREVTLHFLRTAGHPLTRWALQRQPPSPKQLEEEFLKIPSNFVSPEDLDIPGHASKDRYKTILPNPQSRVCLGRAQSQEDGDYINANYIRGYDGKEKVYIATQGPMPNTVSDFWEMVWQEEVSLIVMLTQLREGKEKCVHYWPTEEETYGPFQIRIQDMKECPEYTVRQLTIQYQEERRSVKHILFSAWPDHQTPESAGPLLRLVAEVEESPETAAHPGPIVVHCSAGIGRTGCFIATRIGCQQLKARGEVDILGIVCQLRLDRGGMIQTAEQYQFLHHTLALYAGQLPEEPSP
UniProt Q93096, sequence (Q93096 whole entry, looked up): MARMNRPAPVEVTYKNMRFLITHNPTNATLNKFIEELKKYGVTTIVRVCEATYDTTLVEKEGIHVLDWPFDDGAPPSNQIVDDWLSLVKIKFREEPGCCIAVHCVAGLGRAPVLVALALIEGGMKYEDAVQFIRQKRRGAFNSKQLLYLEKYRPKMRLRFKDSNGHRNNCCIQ
UniProt Q93100, sequence (Q93100 whole entry, looked up): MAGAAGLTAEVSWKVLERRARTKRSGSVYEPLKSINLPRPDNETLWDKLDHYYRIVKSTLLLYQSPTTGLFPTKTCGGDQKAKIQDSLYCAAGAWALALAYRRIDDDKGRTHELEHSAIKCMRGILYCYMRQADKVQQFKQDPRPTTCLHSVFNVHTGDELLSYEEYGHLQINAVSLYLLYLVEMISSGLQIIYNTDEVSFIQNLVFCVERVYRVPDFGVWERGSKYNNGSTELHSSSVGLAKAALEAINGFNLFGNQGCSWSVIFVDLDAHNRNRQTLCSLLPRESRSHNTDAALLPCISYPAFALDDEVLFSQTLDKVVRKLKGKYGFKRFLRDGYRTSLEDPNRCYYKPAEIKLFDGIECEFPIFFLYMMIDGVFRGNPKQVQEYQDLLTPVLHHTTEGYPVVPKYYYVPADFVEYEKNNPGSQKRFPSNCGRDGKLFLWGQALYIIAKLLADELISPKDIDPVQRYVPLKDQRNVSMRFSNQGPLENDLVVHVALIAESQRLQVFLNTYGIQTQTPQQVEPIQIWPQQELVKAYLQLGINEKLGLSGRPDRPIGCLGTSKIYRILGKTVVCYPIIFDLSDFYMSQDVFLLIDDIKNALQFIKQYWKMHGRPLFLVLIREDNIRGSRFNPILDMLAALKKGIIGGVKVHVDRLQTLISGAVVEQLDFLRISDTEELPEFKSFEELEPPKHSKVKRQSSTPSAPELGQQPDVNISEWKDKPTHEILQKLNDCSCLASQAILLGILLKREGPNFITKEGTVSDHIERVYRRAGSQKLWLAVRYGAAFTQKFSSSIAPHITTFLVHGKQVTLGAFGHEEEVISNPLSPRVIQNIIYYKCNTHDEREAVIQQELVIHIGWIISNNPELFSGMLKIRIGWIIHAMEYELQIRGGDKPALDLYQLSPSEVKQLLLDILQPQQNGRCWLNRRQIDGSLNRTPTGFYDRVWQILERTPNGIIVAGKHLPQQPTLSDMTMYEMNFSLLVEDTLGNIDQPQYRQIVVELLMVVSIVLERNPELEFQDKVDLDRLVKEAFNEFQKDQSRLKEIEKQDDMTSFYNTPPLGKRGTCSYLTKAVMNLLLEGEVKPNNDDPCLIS
UniProt P48147, sequence (P48147 whole entry, looked up): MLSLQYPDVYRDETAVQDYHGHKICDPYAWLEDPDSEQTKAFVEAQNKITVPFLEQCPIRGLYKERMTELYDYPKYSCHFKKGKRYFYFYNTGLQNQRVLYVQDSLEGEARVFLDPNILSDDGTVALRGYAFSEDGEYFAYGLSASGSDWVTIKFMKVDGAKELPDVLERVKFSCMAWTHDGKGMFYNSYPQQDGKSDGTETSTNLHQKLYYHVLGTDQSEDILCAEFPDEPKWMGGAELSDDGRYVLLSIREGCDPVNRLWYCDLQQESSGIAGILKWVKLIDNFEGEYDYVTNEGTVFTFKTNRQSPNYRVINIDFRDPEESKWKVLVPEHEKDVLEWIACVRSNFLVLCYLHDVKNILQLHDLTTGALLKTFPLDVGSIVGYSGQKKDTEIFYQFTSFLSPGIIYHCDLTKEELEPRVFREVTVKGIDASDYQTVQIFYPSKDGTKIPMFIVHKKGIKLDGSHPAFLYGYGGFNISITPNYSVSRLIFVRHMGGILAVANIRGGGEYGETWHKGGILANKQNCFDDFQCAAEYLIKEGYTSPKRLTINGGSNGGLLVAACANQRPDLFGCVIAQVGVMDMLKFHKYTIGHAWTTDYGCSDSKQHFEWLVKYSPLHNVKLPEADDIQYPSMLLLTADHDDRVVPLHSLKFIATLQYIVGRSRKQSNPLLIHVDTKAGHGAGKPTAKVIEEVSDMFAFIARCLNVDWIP
UniProt P42356, sequence (P42356 whole entry, looked up): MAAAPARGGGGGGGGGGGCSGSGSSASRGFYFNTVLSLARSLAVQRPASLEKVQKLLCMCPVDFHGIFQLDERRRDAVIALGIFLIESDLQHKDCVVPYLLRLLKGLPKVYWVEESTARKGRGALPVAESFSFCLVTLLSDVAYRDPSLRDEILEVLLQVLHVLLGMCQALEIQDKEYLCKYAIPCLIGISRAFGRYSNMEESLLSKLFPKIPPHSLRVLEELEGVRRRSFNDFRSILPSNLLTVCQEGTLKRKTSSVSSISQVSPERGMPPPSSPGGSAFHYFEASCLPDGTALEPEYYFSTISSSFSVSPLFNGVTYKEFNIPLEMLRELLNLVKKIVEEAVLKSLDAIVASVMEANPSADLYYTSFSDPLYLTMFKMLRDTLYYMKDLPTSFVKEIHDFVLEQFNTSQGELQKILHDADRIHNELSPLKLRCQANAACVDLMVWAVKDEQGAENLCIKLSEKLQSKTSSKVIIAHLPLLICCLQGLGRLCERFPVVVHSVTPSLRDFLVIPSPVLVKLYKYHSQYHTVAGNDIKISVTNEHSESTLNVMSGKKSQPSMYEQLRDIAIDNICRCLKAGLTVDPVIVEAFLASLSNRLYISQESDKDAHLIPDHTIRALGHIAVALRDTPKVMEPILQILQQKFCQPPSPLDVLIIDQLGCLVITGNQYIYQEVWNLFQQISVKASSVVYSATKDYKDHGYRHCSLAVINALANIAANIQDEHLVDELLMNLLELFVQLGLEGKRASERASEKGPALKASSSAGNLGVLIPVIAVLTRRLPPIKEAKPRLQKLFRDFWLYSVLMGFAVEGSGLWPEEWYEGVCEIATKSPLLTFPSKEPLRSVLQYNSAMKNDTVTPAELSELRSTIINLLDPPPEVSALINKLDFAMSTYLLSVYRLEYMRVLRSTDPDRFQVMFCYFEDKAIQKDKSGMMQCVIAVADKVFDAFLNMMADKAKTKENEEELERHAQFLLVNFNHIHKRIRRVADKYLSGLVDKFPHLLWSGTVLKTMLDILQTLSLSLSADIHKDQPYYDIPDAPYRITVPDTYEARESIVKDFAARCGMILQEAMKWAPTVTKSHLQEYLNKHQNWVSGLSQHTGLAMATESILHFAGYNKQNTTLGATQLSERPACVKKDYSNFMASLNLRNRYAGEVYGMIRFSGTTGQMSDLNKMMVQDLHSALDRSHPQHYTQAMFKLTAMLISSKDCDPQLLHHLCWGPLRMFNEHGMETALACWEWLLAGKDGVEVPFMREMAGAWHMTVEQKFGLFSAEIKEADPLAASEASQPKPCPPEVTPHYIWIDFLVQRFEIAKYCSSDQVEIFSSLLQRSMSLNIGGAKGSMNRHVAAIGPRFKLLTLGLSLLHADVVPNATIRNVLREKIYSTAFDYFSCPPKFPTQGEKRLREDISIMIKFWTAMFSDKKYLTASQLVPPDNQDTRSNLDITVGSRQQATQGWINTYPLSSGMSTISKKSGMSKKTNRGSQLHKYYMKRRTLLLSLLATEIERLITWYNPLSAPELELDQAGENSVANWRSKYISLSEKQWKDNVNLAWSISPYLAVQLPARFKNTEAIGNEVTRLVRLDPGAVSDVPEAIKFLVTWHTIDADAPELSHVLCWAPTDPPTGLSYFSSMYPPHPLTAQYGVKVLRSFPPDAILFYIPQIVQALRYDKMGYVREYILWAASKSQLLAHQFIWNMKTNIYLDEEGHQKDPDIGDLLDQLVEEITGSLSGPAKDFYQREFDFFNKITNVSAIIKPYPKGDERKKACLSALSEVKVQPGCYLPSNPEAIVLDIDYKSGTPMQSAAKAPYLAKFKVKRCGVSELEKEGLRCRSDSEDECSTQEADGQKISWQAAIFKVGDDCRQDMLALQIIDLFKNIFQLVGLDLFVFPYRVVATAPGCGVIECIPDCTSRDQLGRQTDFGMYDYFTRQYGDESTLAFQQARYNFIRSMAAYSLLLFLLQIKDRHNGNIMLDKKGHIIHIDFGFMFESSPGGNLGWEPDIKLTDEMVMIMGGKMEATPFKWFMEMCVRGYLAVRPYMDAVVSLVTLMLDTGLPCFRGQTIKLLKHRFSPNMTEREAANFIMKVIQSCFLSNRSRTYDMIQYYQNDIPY
UniProt P14314, sequence (P14314 whole entry, looked up): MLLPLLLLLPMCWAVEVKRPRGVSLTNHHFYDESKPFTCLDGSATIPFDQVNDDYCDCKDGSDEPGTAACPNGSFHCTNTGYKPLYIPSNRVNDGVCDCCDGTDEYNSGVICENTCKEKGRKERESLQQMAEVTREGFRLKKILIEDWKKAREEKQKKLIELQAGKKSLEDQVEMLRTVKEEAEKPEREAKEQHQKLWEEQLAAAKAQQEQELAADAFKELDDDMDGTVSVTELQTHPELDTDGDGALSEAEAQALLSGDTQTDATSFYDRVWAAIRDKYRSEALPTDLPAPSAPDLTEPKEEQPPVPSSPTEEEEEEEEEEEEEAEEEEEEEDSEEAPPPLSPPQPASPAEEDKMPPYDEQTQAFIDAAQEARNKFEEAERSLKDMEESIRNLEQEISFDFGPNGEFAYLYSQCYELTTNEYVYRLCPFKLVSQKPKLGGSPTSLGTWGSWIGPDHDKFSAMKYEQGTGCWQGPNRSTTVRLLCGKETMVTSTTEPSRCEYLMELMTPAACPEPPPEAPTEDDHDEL

Target	log2 fold change (alvocidib)	log2 fold change (Tubastatin A)	log2 fold change [1]	log2 fold change (defactinib)	log2 fold change [2]	log2 fold change (encorafenib)	log2 fold change [3]	log2 fold change (alisertib)	log2 fold change [4]	log2 fold change (gefitinib)	log2 fold change (lapatinib)	log2 fold change (pictilisib)	log2 fold change (crizotinib)	log2 fold change [5]	log2 fold change (duvelisib)	log2 fold change (gandotinib)	log2 fold change (tozasertib)	log2 fold change (doramapimod)	log2 fold change (bafetinib)	log2 fold change [6]
POLB (UniProt P06746)	0.023	-0.199	-0.062	0.028	-0.033	0.045	0.086	0.015	0	0.038	0.017	0.075	-0.003	0.011	0.018	-0.041	-0.015	-0.003	-0.024	-0.009
PICALM (UniProt Q13492)	-0.021	0.029	-0.032	-0.037	-0.033	0.042	0.014	0.008	0.017	0.008	0.012	0.001	0.024	0.052	0.012	0.022	0.013	0.028	-0.055	-0.007
PREP (UniProt P48147)	0.018	-0.021	0.018	0.005	-0.019	-0.024	0.361 (active)	-0.011	0.013	-0.012	-0.024	-0.013	-0.016	0.009	0.043	-0.042	-0.012	-0.001	-0.004	-0.01
PRKCSH (UniProt P14314)	0.009	0.039	-0.001	-0.014	-0.035	-0.003	-0.036	-0.006	0.024	0.024	-0.004	-0.004	0.062	0.046	0.022	-0.023	0.02	-0.042	0.05	-0.088
PTPN7 isoform 3 (UniProt P35236)	-0.082	-0.138	0.057	0.017	0.038	-0.051	0.122	0.021	-0.023	-0.025	-0.025	-0.04	0.043	-0.028	-0.006	0.056	0	0.007	0.036	0.115
PRRC2A (UniProt P48634)	-0.006	-0.014	-0.001	0.046	-0.012	0.048	-0.044	0.016	0.005	-0.008	-0.02	-0.017	0.06	0.011	-0.001	0.007	-0.013	-0.073	0.031	-0.058
PCBP2 (UniProt H3BRU6)	0.033	-0.116	0.082	0.061	0.018	0.04	0.017	-0.023	0.072	-0.145	0.116	-0.021	-0.04	0.044	0.028	0.01	-0.112	-0.119	0.079	-0.041
PRAME (UniProt P78395)	0.034	-0.111	0.024	0.006	-0.006	-0.001	0.13	0.014	0.009	-0.007	-0.012	-0.008	-0.08	-0.015	0.005	-0.037	-0.013	0.007	-0.062	0.056
PRKCSH isoform 2 (UniProt P14314)	-0.124	0.002	-0.078	-0.011	-0.05	0.039	-0.013	-0.079	-0.042	0.092	0.132	0.072	-0.016	-0.622 (active)	0.174	0.293	0.092	0.136	0.055	0.24
PGPEP1 (UniProt Q9NXJ5)	0.05	-0.182	0.012	-0.032	-0.055	0.02	0.057	-0.045	0.01	-0.06	0.023	-0.013	0.011	-0.025	0.057	-0.029	0.03	0.045	-0.013	-0.019
PFKFB2 (UniProt O60825)	0.017	-0.045	0.03	-0.02	-0.035	0.015	-0.124	0.014	0.006	0.014	0.006	0.001	0.017	-0.016	-0.015	-0.035	0.038	-0.018	-0.07	0.01
PTP4A1 (UniProt Q93096)	0.05	0.033	0.023	0.033	0.023	0.006	-0.006	-0.056	-0.015	0.049	-0.002	0.008	0.09	0.133	0.023	-0.031	0.001	-0.009	-0.042	-0.055
PIP4K2A (UniProt P48426)	0.279 (active)	-0.048	0.006	0.065	-0.035	0.141	-0.071	0.01	0.005	0.037	-0.04	0.032	0.019	-0.089	0.05	0.109	0.014	-0.035	0.301 (active)	0.005
PHKB isoform 3 (UniProt Q93100)	0.04	-0.099	0.223	-0.006	-0.018	-0.019	0.015	0.006	0.107	0.03	-0.042	0.025	0.026	-0.126	-0.025	0.127	-0.021	-0.061	-0.012	0.027
PI4KA (UniProt P42356)	-0.006	-0.165	0.035	0.006	-0.029	0.026	-0.005	0.028	0.019	0	-0.03	0.097	-0.005	-0.043	0.189	-0.033	0.013	-0.002	-0.075	0.073
PTS (UniProt Q03393)	-0.055	-0.007	0.043	-0.059	0.015	0.1	-0.022	-0.009	0.016	0.121	-0.018	0.008	0.051	-0.024	0.051	-0.039	0.031	-0.069	0	0.05
